Calls of active or inactive are those of the source.

This experiment can be described thus: change in splice reporter luminescence, either direction, cell-based, HEK293, spliceosome inhibition project, primary screen (AID 1101).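 Further: HEK293 cells carrying a splicing-competent luciferase reporter gene; test concentration not given here.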 To be noted: HEK293 splicing luciferase reporter, 24 h, higher = more signal, called active from +8 up or from −8 down. Background: Reporter assays use an easily measured gene product as a stand-in for the process of interest.
As to `O=C1C[C@]2(c3ccc([N+](=O)[O-])cc3)C(=O)N(C3CC3)c3cc(CO)ccc3[C@H]2N1C1CCCCC1`, the z-score was -0.282 (inactive). As for `CN(C)CCCNC(=O)[C@@]1(Cc2ccccc2I)c2ccccc2C(=O)N(C2CCCCC2)[C@H]1c1ccc(CO)cc1`, the z-score was -4.61 (inactive). In the case of `C=CCC(OC(C)=O)[C@@H]1[C@@H](N(Cc2cccc3ccccc23)C(=O)c2ccc(-c3ccccc3)cc2)c2cc(OCCCO)ccc2N1C(=O)Cc1ccc2ccccc2c1` (stereo partly specified) it was -1.08 (inactive); in that of `COc1cc(C(O)C2C=CC3C(=O)N(c4ccccc4)C(=O)C3N2Nc2ccccc2F)cc(OC)c1OC` (stereo unspecified), 0.392 (inactive); in that of `C=CCN1C(=O)[C@@]2(O[C@@H](CCn3cc([C@H](O)c4ccccc4)nn3)[C@H]([Si](C)(C)c3ccc(OC)cc3)[C@H]2C)c2cc(N3C(=O)c4cccc5cccc3c45)ccc21`, -0.447 (inactive). In the case of `COC(=O)[C@H](Cc1ccc(O)cc1)N[C@@H](/C=C/C1CC1)[C@H](O)Cc1ccccc1` it was 1.29 (inactive). With `COc1ccc([Si](C)(C)[C@@H]2[C@@H](CC(=O)N3CCC[C@H]3CO)O[C@]3(C(=O)N(Cc4cccc(N5CCCCC5=O)c4)c4ccccc43)[C@H]2C)cc1`, the z-score was 0.238 (inactive). As for `O=C1C[C@@](C(=O)O)(c2ccc([N+](=O)[O-])cc2)[C@@H](c2ccc(CO)cc2)N1C1CCCCC1`, the figure is 0.185 (inactive); as for `CCOC(=O)c1cn(C[C@H](Cc2ccccc2)NC(=O)N[C@H](CO)CCc2oc(C(C)=O)c(C(=O)OC)c2C(=O)OC)nn1`, -1.1 (inactive); as for `NCCCCCCNC(=O)[C@@H]1C[C@@H]2C(=O)N3CCC[C@H]3C(=O)N2[C@@H]1c1cccc(OCCO)c1`, -1.42 (inactive). As for `COCCOC(=O)N1C(=O)[C@@]2(c3cc(C#CCCO)ccc31)[C@H](C(N)=O)[C@H]1C(=O)O[C@H](c3ccccc3)[C@H](c3ccccc3)N1[C@@H]2c1ccccc1OCCO`, the figure is -0.871 (inactive).

The record behind these values is PubChem BioAssay.
